Screens deposited in PubChem BioAssay by several laboratories.
GRK2 inh: inhibitors of human GRK2 displacing RNA aptamer; P25098; bead flow cytometry, FAM-aptamer displacement from GRK2; inhibition of aptamer binding, % at 10 µM; hit rate 0.59% among 330,000;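 active = inhibition of aptamer binding above 40%, roughly 3 SD of noise, on plates passing a quality check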;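 also: median bead fluorescence of bound FAM aptamer so fluorescent compounds give negative values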
Efflux pump mplx: antifungal efflux pump inhibition, Nile Red retention | AID 485275 | inhibition, % at 10 µM | hit rate 0.44% among 330,000 | S. cerevisiae Candida pump triplex;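 active = plate passing quality check with inhibition over a set limit, or well fluorescence over plate mean plus 4 SD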;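 also: Nile Red retained in pooled yeast measured as flow cytometry median fluorescence; higher means more Nile Red kept so more efflux inhibition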
ATG4B inhibitor: ATG4B (human) cysteine protease inhibition | Q9Y4P1 | ATG4B cleavage of LC3-PLA2, NBD-HPC fluorescence, 1 h | inhibition, % at 8.33 µM | hit rate 0.51% among 340,000 | AID 504462; in the data active = inhibition above about 40%
Yeast superoxide: lowers age-related superoxide in aged yeast cells. S. cerevisiae aged cells, superoxide DHE fluorescence; hits give low values. superoxide response (% of plate mean), % at 10 µM. hit rate 0.18% among 330,000;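 active = superoxide response under a set limit, about three screen SD below normal, cut at about 65% in these data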;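 also: yeast aged for seven days with compound at 30 °C before DHE staining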
ATG4B confirm: ATG4B (human) inhibition, single-dose confirmed | inhibition, % at 8.33 µM | shares compounds with ATG4B inhibitor | ATG4B protease fluorescent substrate cleavage assay | hit rate 92% among 320 | AID 504757; in the data active = inhibition above about 39%
PLA2 counter: inhibits human PLA2, flagging false ATG4B inhibitors | shares compounds with ATG4B inhibitor | purified PLA2, NBD-C6-HPC fluorescence, 45 min | inhibition, % at 8.33 µM | hit rate 66% among 1,600 | AID 588402; in the data active = inhibition above about 50%
Target sequence (P04054 whole entry, looked up): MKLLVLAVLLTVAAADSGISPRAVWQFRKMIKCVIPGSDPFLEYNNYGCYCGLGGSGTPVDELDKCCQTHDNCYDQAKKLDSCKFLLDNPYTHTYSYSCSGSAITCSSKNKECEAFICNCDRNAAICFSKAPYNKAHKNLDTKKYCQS
Numbers stand for hits; . = inactive; / = not tested or not shown. Hits are enriched below; roughly 1.6% of the tested compounds scored in any of these assays.

SMILES	GRK2 inh	Efflux pump mplx	ATG4B inhibitor	Yeast superoxide	PLA2 counter	others
COc1ccccc1OCc1ccc(C(=O)n2nc(C)c(Cl)c2C)o1	.	.	75	.	77
COc1cc(CCC(N)c2cccc(O)c2)cc(OC)c1OC (configuration not stated)	/	/	.	/	/
COc1ccc(CC(=O)Nc2sc3c(c2C(N)=O)CCCC3)cc1	.	.	.	.	/
O=C(CN1C(=O)CCSc2ccccc21)Nc1ccccc1	.	.	.	.	/
Cc1cc(C)c(CNC(=O)c2cc(C3CC3)nc3c2cnn3C(C)C)c(=O)[nH]1	.	.	.	.	/
CCC(=O)N1CCC2(CC1)Oc1ccc(Cl)cc1C(=O)C21CC(c2cccnc2)=NO1 (configuration not stated)	.	.	.	.	/
O=C(Nc1c(C(=O)O)oc2ccc(Br)cc12)c1ccccc1	.	.	48	.	57
CN(C)CCCNc1ncnc2scc(-c3ccccc3)c12	.	.	.	.	/
CCN1C(=O)C(=O)N(CC(=O)c2[nH]c(C)c(C(C)=O)c2C)C1=O	.	.	.	.	/
COc1cccc(-c2nc(SCC(=O)Nc3nc(-c4ccccc4)c(C)s3)[nH]c(=O)c2C#N)c1	.	.	42	.	.	ATG4B confirm=75
Cc1cc(C)nc(SCc2ccc(C(=O)N/N=C3\CC(C)CC(C)(C)C3)cc2)n1 (configuration not stated)	.	.	47	.	.	ATG4B confirm=76
O=C(NCc1cccc(F)c1)c1ccc(N2C(=O)Cn3c(cc4sccc43)C2=O)cc1	.	.	41	.	.
CC(C)S(=O)(=O)C1=NSC2=NC(=O)/C(=C\c3ccc(-c4ccccc4)o3)C(=N)N21	.	.	59	.	56
COc1cc(CCc2ccccc2)c(C(=O)O)c(O)c1C/C=C(/C)CCC=C(C)C	.	.	85.3	.	90.3
Cc1ccc2nc3c(cc(S(=O)(=O)c4ccccc4)c(=N)n3Cc3ccco3)c(=O)n2c1	.	.	.	.	/
C=CCn1c(COc2ccccc2-c2ccccc2)nnc1SCC(=O)NC(=O)NCc1ccco1	.	.	75.2	.	85.0
O=C(NCc1cccc(Cl)c1)NCc1cccc(Cl)c1	.	.	73	.	77
C/C(=N\Nc1nc(C)cc(C)n1)c1ccc(N2CCOCC2)cc1	.	.	.	.	/
COc1cc(NS(=O)(=O)c2ccc(Nc3nc(-c4cccc([N+](=O)[O-])c4)cs3)cc2)nc(OC)n1	.	.	45	.	.	ATG4B confirm=78
Cc1n[nH]c(C)c1S(=O)(=O)N1CCc2ccccc21	.	.	.	.	/
NC(=O)COC(=O)c1cccc(S(=O)(=O)N2CCCCC2)c1	.	.	.	.	/
Cc1ccc(CNC(=O)CSc2nnc(CNC(=O)c3ccccc3)o2)cc1	.	.	.	.	/
O=c1c2ccccc2nc(-c2ccoc2)n1CCc1ccccc1	.	.	42	.	.	ATG4B confirm=65
C[C@H](NC(=O)c1[nH]cnc1C(=O)Nc1ccccc1)c1ccccc1	.	.	.	.	/
Cn1nc(-c2ccccn2)nc2c(=O)n(C)c(=O)nc1-2	.	.	79	.	.	ATG4B confirm=.
SMILES	GRK2 inh	Efflux pump mplx	ATG4B inhibitor	Yeast superoxide	PLA2 counter	others
Cc1ccc(N2C(=O)CN(Cc3cccs3)C2=S)cc1C	.	.	58	.	78
S=C(NCc1ccccc1)NCC1COc2ccccc2O1 (configuration not stated)	.	.	53	.	61
COc1ccc(OC)c(-n2c(SCC(N)=O)nnc2-c2c[nH]c3ccccc23)c1	.	.	.	.	/
O=C(COC(=O)c1cccc(S(=O)(=O)NCc2ccccc2)c1)c1ccccc1	.	.	47.0	.	54.8
Cc1cc(C(=O)COC(=O)c2ccc[nH]c2=O)c(C)n1-c1ccccc1F	.	.	.	.	/
CCCCCCOc1ccc(N2C(=O)CC(S/C(N)=N/N=C(\C)c3cccs3)C2=O)cc1 (configuration not stated)	.	.	49	.	.	ATG4B confirm=61
O=C(CSc1nc2ccccc2c(=O)n1Cc1ccccc1)Nc1ccc(Br)cc1C(=O)O	.	.	45	.	.	ATG4B confirm=60
